Source: PubChem (National Center for Advancing Translational Sciences (NCATS))
ATXN2 expr inh – inhibitors of ATXN2 expression | HEK-293 ATXN2-luciferase reporter, luminescence, 24 h | 360,000 tested, 0.72% active | Potency, µM (doses to about 57 µM), for inactives: top-dose activity change, negative = inhibition, hits mostly inhibitors | AID 1745845; further: on the % scale 0 is the no-effect control and ±100 the full control effect; nearly all actives have a fitted effect of over 55% in size
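ATXN2-luciferase reporter cells (luciferase flanked by upstream and downstream ATXN2 gene portions) were treated 24 h at 37 °C with compounds at up to 57 uM. SteadyGlo luminescence gave expression; GF-AFC fluorescence gave viability.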
Nrf2 inh – inhibitors of Nrf2 signaling; A549 ARE-Fluc reporter, luciferase luminescence, 18-24 h; Potency, µM (series often up to 46 µM), without a hit: at the highest dose activity change, negative = inhibition, most hits filed as inhibitors; 360,000 tested, 2.1% active; AID 504444; further: on the % scale 0 is the no-effect control and ±100 the full control effect; nearly all actives have a fitted effect of over 60% in size
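Nrf2 function is reported as luminescence of an ARE-controlled luciferase in A549 cells. Compounds were tested at several concentrations, and a CellTiter-Fluor read on the same wells flagged cytotoxicity.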
ATXN viability – cell viability loss in ATXN counter-screen. S2 cells (HEK-293 line with an ATXN2-luciferase reporter) viability, CellTiter-Fluor protease fluorescence, 24 h. Potency, µM (top dose mostly 56.7 µM), hits mostly cytotoxic. 400,000 tested, 0.49% active. AID 651635; further: nearly all actives have a fitted effect of over 40% in size
Nrf2 ARE act – activators of Nrf2 (ARE) signaling | AREc32 ARE-luciferase reporter (MCF7-derived line), luminescence, 24 h | AID 624171 | 410,000 tested, 0.31% active | Potency, µM (series often up to 46.1 µM), for inactives: at the highest dose activation, hits mostly activators; further: % of control where 0% means no effect; nearly all actives have a fitted effect of over 65% in size
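ARE activation measured as luciferase luminescence (Steady-Glo, 30 min RT) in AREc32_Fluc cells after 24 hr compound exposure at 37 deg C, 5% CO2; cells seeded overnight at 1000/well in OPTI-MEM, 5% FBS.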
A549 tox-1 – A549 cytotoxicity, counter-screen for Nrf2 inhibitors | 390,000 tested, 0.16% active | A549 ARE-Fluc cells, CellTiter-Fluor viability, 18-24 h | AID 504648 | Potency, µM (titrated, usually from 46 µM), without a hit: top-dose activity change, negative = cytotoxicity, actives largely listed as inhibitors; further: on the % scale 0 is the no-effect control and ±100 the full control effect
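Cytotoxicity counterscreen: CellTiter-Fluor fluorescence was measured in A549 ARE_Fluc cells after 18-24 h of compound exposure in a concentration series. The subsequent BugLite luminescent read reports ARE-luciferase activity.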
FLuc counter 3 – firefly luciferase inhibition, Nrf2 hit validation; shares compounds with Nrf2 inh; purified firefly luciferase, luminescence inhibition; Potency, µM (series often up to 57.5 µM), inactives show top-dose activity change, negative = inhibition, hits mostly inhibitors; 1,400 tested, 4% active; further: on the % scale 0 is the no-effect control and ±100 the full control effect; nearly all actives have a fitted effect of over 65% in size
Target sequence (P08659 whole entry, looked up): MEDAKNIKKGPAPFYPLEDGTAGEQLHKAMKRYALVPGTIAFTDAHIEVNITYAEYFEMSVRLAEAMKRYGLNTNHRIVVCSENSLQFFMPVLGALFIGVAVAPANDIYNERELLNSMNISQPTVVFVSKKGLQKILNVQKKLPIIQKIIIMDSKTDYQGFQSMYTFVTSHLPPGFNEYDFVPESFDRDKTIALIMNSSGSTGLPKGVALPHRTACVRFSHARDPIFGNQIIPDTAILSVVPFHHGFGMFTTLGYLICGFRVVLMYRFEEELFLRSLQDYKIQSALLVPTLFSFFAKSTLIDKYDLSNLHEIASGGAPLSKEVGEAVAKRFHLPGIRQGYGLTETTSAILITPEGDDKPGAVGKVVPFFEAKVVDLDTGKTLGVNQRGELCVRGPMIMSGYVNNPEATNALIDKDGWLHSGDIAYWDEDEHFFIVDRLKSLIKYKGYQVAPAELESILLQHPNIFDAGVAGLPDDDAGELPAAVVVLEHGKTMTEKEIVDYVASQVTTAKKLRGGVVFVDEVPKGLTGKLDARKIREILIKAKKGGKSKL
A549 tox-2 – counter-screen for Nrf2 inhibitors: cytotoxicity in A549 ARE cells; shares compounds with Nrf2 inh; A549 ARE-Fluc cells, cytotoxicity counterscreen; Potency, µM (series often up to 46.1 µM), for the others: top-dose activity change, negative = cytotoxicity, usual class: inhibitors; 1,400 tested, 2% active;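 further: cells exposed to compounds for 18 to 24 hours; on the % scale 0 is the no-effect control and ±100 the full control effect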
ARE-Fluc inh – reduces Nrf2 ARE reporter signal in A549 cells. shares compounds with Nrf2 inh. A549 ARE-firefly luciferase reporter, luminescence. Potency, µM (top dose mostly 46.1 µM), without a hit: at the highest dose activity change, negative = inhibition, hits mostly inhibitors. 1,400 tested, 74% active; further: on the % scale 0 is the no-effect control and ±100 the full control effect; nearly all actives have a fitted effect of over 65% in size
* hit, by the source's call; i = inactive; ? = inconclusive; nt = no result shown; [ ] = remark or other dose. An excerpt weighted towards active compounds, which were near 2.9% of everything screened. The call rests on the fitted dose curve; in most records, active means well fitted curve in the direction sought with a large enough effect; inconclusive means small, poorly fitted or top-dose-only effect, or another doubt; inactive means no such curve, though single readings can be large; an effect the other way counts as inactive or inconclusive. Potency means the concentration at half of the fitted maximal effect.

SMILES | ATXN2 expr inh | Nrf2 inh | ATXN viability | Nrf2 ARE act | A549 tox-1 | FLuc counter 3 | A549 tox-2 | ARE-Fluc inh
CCCc1cc(=O)oc2cc(C)cc(OCC(=O)Nc3cccnc3)c12 | -16% | 10% | i | 0% | -11% | nt | nt | nt
CC(C)Cn1c(N)c(C(=O)COC(=O)/C=C/c2ccccc2)c(=O)n(C)c1=O | -27% | 6.5µM* | i | 0% | ? | 1% | -5% | 7.3µM*
FC(F)(F)c1cccc(N2CCN(c3ncnc4c3nc3n4CCCC3)CC2)c1 | nt | 1.6µM* | nt | -3% | 0% | 2% | -11% | 2.1µM*
O=C(Oc1ccccc1N1C(=O)C2CCCCC2C1=O)c1ccc(Cl)cc1 (stereo not drawn) | 1% | 4.6µM* | i | -1% | -3% | -1% | -1% | 6.5µM*
CC(C)(C)C(=O)Nc1ccccc1C(=O)NCCCn1ccnc1 | -6% | 1% | i | 0% | 0% | nt | nt | nt
Cc1ccc(NC(=O)C(C)OC(=O)c2cc(=O)[nH]c3ccccc23)cc1S(=O)(=O)N1CCOCC1 (stereo not drawn) | 1% | 9% | i | -1% | 4% | nt | nt | nt
COc1ccc(OCCCC(=O)N(CCC2=CCCCC2)c2c(N)n(Cc3ccccc3)c(=O)[nH]c2=O)cc1 | -1% | -3% | i | 0% | -9% | nt | nt | nt
C=C(c1ccc2ccccc2n1)c1cccs1 | nt | nt | nt | nt | nt | -6% | -30% | ?
CCOCCn1c(C2CCN(CCc3ccc(C(C)(C)C(=O)O)cc3)CC2)nc2ccccc21 | 0% | nt | i | nt | nt | nt | nt | nt
CCc1nnc(N/N=C/c2ccc(N3CCC(C)CC3)c([N+](=O)[O-])c2)n1N | -22% | -4% | i | -3% | -9% | nt | nt | nt
COc1ccccc1C(=O)Nc1nc(-c2ccc(S(=O)(=O)N3CCOCC3)cc2)cs1 | 14µM* | 5.2µM* | ? | -1% | -28% | -12% | -17% | 1.3µM*
COc1ccc(NC(=O)CCCS(=O)(=O)c2nc(-c3ccccc3OC)cc(C(F)(F)F)n2)c(OC)c1 | 6% | -1%[9.27 µM] | i | 0% | 6% | nt | nt | nt
Cn1cccc/c1=N\c1cccc[n+]1C | nt | 2.9µM* | i | 3% | -22% | -1% | -13% | 5.8µM*
O=C(Nc1ccccc1Cl)c1ccc2c(=O)n3c(nc2c1)CCC3 | -22% | ? | ? | -1% | 2% | nt | nt | nt
O=C(Cc1cccc2ccccc12)NCC(=O)N1CCN(CC(=O)Nc2ccc(F)cc2)CC1 | nt | nt | i | -2% | nt | nt | nt | nt
O=C(NC(=S)NNC(=O)c1cnccn1)c1ccc(Cl)cc1 | ? | 5.8µM* | ? | 0% | -26% | -11% | -14% | 5.8µM*
Cc1ccc(-n2nc3c(n2)/C(=N/O)CC/C3=N\O)cc1 | 27% | ? | i | 0% | -5% | nt | nt | nt
CC1(C)CC(N2CCCC2)=CC(=[N+]2CCCCC2)C1 | ? | 4.1µM* | i | 0% | -14% | 1% | -5% | 5.2µM*
CC(C)(C)c1ccc(OCCNCc2ccccc2)cc1 | -4% | 2% | i | 5% | 8% | nt | nt | nt
COc1ccc(CN2CCN(S(=O)(=O)c3ccc(F)cc3)CC2)cc1OC | -12% | ? | i | 0% | -7%[1.84 µM] | nt | nt | nt
Cc1cc(C(=O)NNc2cc(Cl)ccc2Cl)no1 | -12% | 6% | i | 1% | 0% | nt | nt | nt
O=C1C=CCC(/C=C/c2ccccc2)O1 (stereo not drawn) | 5µM* | 2.6µM* | ? | 6% | -16% | -9% | ? | 1.3µM*
O=C(CSc1nnc(-c2cccnc2)s1)Nc1ccnc2ccccc12 | -8% | 4.1µM* | i | 3% | -8% | -19% | -10% | 5.2µM*
Cc1cccc(N2CCN(C(=O)c3c(C)nn(Cc4ccccc4Cl)c3C)CC2)c1C | -35% | nt | i | -3% | 0% | nt | nt | nt
O=C(NCC1CCCCC1)C1CCC(=O)N(CCc2cccc(F)c2)C1 (stereo not drawn) | 9% | 6% | i | 0% | 1% | nt | nt | nt
SMILES | ATXN2 expr inh | Nrf2 inh | ATXN viability | Nrf2 ARE act | A549 tox-1 | FLuc counter 3 | A549 tox-2 | ARE-Fluc inh
N#Cc1nc(N2CCCCC2)nc(N2CCOCC2)n1 | ? | ? | i | 0% | -7% | nt | nt | nt
Cc1cc(C(=O)NC2CCCc3c2cnn3-c2ccc(C(C)(C)C)cc2)n[nH]1 (stereo not drawn) | nt | 4.6µM* | ? | 4% | 13% | ? | -11% | 16µM*
Cc1nn(Cc2ccc(C(=O)Nc3ccccc3C(F)(F)F)o2)c(C)c1Br | nt | ? | nt | 1% | -14% | nt | nt | nt
O=C(Cc1ccc(Cl)cc1)Nc1ccncc1 | -19% | 5.8µM* | i | 2% | -11% | 2% | 3% | -24%
CCCCCCCn1c2c(c(=N)c3ccccc31)CCC2 | nt | 2.3µM* | ? | 0% | ? | 3% | ? | 1.5µM*
O=C(CNc1cccc2ccccc12)N/N=C/c1ccc[nH]1 | -22% | 3.7µM* | i | 4% | -8% | ? | -18% | 2.9µM*
COc1ccc(NC(=O)c2sccc2-n2cccc2)cc1 | -11% | -17% | i | ? | -1% | nt | nt | nt
C[C@]12C=CC(=O)C=C1CC[C@@H]1[C@@H]2[C@@H](O)C[C@@]2(C)[C@H]1CC[C@]2(O)C(=O)COC(=O)CCC(=O)NCCc1ccc(O)cc1 | 7% | 0.12µM* | i | -1% | 0% | 0% | 8.2µM* | 5.8µM*
COc1ccc(CSCC(=O)Nc2ccccc2)cc1[N+](=O)[O-] | 0% | ? | i | -1% | 0% | nt | nt | nt
